# Data: publication PMC5540273 (PLoS ONE, 2017)
# Columns and labels:
# Settings in all cases: concentration: 1 μM, replicates: in singlicate; n = 1
# DAPK1 = tested on: DAPK1
# DAPK2 = tested on: DAPK2
# DAPK3 = tested on: DAPK3
# DCAMKL1 = tested on: T1, DCAMKL1
# T1 construct: gene DCLK1
# DCAMKL2 = tested on: T2, DCAMKL2
# T2 construct: gene DCLK2
# DCAMKL3 = tested on: T3, DCAMKL3
# T3 construct: gene DCLK3
# DDR1 = tested on: DDR1
# DDR2 = tested on: DDR2
# DLK = tested on: T4, DLK
# T4 construct: gene MAP3K12
# DMPK2 = tested on: T5, DMPK2
# T5 construct: gene CDC42BPG
# 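Note: KINOMEscan kinase panel screen.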
Compound,%Inh (DAPK1),%Inh (DAPK2),%Inh (DAPK3),%Inh (DCAMKL1),%Inh (DCAMKL2),%Inh (DCAMKL3),%Inh (DDR1),%Inh (DDR2),%Inh (DLK),%Inh (DMPK2)
O=C(NCCCN1CCOCC1)c1cccc(Nc2nccc(Nc3ccc(Oc4ccccc4)cc3)n2)c1 [GW663929],48%,35%,81%,38%,0%,3%,35%,50%,13%,16%
Cc1c2ccc(N(C)c3ccnc(Nc4cccc(S(N)(=O)=O)c4)n3)cc2nn1Cc1ccccc1.Cl.Cl [GW787226],0%,1%,0%,24%,0%,0%,97.7%,96.8%,0%,0%
O=C(NCCNc1ccnc(Nc2ccc(F)cc2)n1)c1cc2ccccc2s1 [GSK1379874],0%,0%,0%,0%,0%,0%,0%,1%,33%,0%
N#Cc1ccc(-c2cc(-c3c[nH]nc3-c3ccccn3)ccn2)cc1 [GW693028],0%,0%,16%,8%,17%,0%,0%,1%,40%,0%
O=C(Nc1cccc(-c2nn3ncccc3c2-c2ccnc(Nc3cccc(C(F)(F)F)c3)n2)c1)c1c(F)cccc1F [GSK299495],0%,0%,1%,13%,0%,4%,100%,56%,41%,92.6%
